# Results from the antibiotic and cytotoxicity screens of Wong et al. (2023).
# About 1,500 (3.8%) of roughly 39,000 compounds were called active. Only a selection was taken, and actives are over-represented in it overall.
# Tested on: HSkMC (human skeletal muscle cells)
# Experiment: cytotoxicity call (relative viability < 0.9)
# Details: 10 µM
row,SMILES,cytotoxicity call
1,COc1ccc(CN(C)C[C@@H]2Oc3ccc(NC(=O)Nc4cccc5ccccc45)cc3CC(=O)N([C@@H](C)CO)C[C@@H]2C)cc1,active
2,O=C(Oc1cccc2cccnc12)c1ccccc1,inactive
3,CC(C)(C)[S@](=O)N1Cc2cc(C(=O)NCC(F)(F)F)nc(-c3cccc(-c4cccc(F)c4)c3)c2[C@@H]1CCO,inactive
4,C[C@H]1CN([C@@H](C)CO)C(=O)c2cc(NC(=O)Cn3cnnn3)ccc2O[C@@H]1CN(C)C(=O)NC1CCCCC1,inactive
5,Cn1nc(CN2CCCC2=O)c2c1CN(C(=O)CO)C2,inactive
6,CC(=O)N1CCc2nc(C(N)=O)sc2CC1,inactive
7,CC(C)NC(=O)Nc1cccc2c1O[C@H](CN(C)C(=O)Nc1ccc3c(c1)OCO3)[C@@H](C)CN([C@@H](C)CO)C2=O,inactive
8,C[C@@H]1CN([C@H](C)CO)C(=O)Cc2cc(NS(=O)(=O)c3cn(C)cn3)ccc2O[C@@H]1CN(C)C(=O)Nc1ccc(F)cc1,inactive
9,C[C@@H]1CN([C@H](C)CO)C(=O)CCCn2cc(nn2)CO[C@H]1CN(C)C(=O)Nc1ccc(C(F)(F)F)cc1,inactive
10,C[C@@H]1CCCCO[C@@H](CN(C)Cc2ccc(Cl)c(Cl)c2)[C@H](C)CN([C@H](C)CO)C(=O)c2cc(NC(=O)c3ccccc3)ccc2O1,active
11,C[C@@H]1CCCCO[C@@H](CN(C)C(=O)Nc2cccc3ccccc23)[C@H](C)CN([C@@H](C)CO)C(=O)c2cc(NC(=O)Nc3ccc(C(F)(F)F)cc3)ccc2O1,inactive
12,C=CCNC(=O)[C@H]1CCCN(S(C)(=O)=O)C1,inactive
13,CC(=O)O[C@H]1C=C[C@@H](O)C1,inactive
14,COc1ccc(CN(C)C[C@H]2OCCCC[C@@H](C)Oc3ccc(NC(=O)Nc4ccc(C(F)(F)F)cc4)cc3C(=O)N([C@H](C)CO)C[C@@H]2C)cc1,active
15,CC[C@@H](C)N1C(=O)CC[C@H]1C(=O)O,inactive
16,C[C@@H]1CN([C@@H](C)CO)C(=O)c2cc(NC(=O)c3ccncc3)ccc2O[C@@H](C)CCCCO[C@H]1CN(C)C(=O)Nc1ccccc1,inactive
17,COC(=O)C(CC#Cc1ccc2c(c1)[C@]1(C(=O)N2)[C@H](c2ccc(OCCO)cc2)N2[C@H](c3ccccc3)[C@H](c3ccccc3)OC(=O)[C@H]2[C@@H]1C(=O)N1CCc2cc(OC)c(OC)cc2C1)C(=O)OC,inactive
18,Cc1noc(C)c1NC(=O)N(C)C[C@H]1OCCCC[C@@H](C)Oc2ccc(NS(=O)(=O)c3cccs3)cc2C(=O)N([C@@H](C)CO)C[C@H]1C,inactive
19,C[C@H](CO)N1C[C@H](C)[C@H](CN(C)C(=O)Cc2cccnc2)Oc2ncc(C#Cc3ccccc3F)cc2C1=O,inactive
20,C=CCC[C@H](Cc1ccc(F)cc1)C(=O)OC[C@H](Cc1c[nH]c2ccccc12)NC(=O)[C@@H](CC=C)CC(=O)N(CCO)Cc1ccccc1,active
21,C[C@H](CO)N1C[C@H](C)[C@@H](CN(C)S(=O)(=O)c2ccc(F)cc2)Oc2ccc(NS(=O)(=O)c3ccc(F)cc3)cc2CC1=O,inactive
22,C[C@@H]1CN([C@H](C)CO)C(=O)c2cc(NS(=O)(=O)c3ccc(F)cc3)ccc2O[C@H]1CN(C)Cc1ccc(-c2ccccc2)cc1,inactive
23,C[C@H](CO)N1C[C@H](C)[C@@H](CN(C)Cc2ccc(-c3ccccc3)cc2)Oc2ccc(NC(=O)Nc3ccc(C(F)(F)F)cc3)cc2C1=O,active

row,SMILES,cytotoxicity call
1,C[C@@H]1CN([C@@H](C)CO)C(=O)c2cccc(NC(=O)Nc3ccc4c(c3)OCO4)c2O[C@@H]1CN(C)Cc1ccc(-c2ccccc2)cc1,active
2,Cc1noc(C)c1S(=O)(=O)Nc1ccc2c(c1)C(=O)N([C@H](C)CO)C[C@H](C)[C@H](CN(C)C(=O)Nc1cccc3ccccc13)OCCCC[C@@H](C)O2,inactive
3,COc1ccc(S(=O)(=O)N(C)C[C@@H]2Oc3ccc(NC(=O)c4ccncc4)cc3CC(=O)N([C@@H](C)CO)C[C@H]2C)cc1,inactive
4,Cc1cc(NC(=O)CCCC(=O)O)n(C)n1,inactive
5,COc1ccccc1C#Cc1ccc2c(c1)O[C@H](CN(C)Cc1ccncc1)[C@@H](C)CN([C@H](C)CO)S2(=O)=O,inactive
6,C[C@@H]1CCCCO[C@@H](CN(C)Cc2ccc3c(c2)OCO3)[C@@H](C)CN([C@H](C)CO)C(=O)c2cc(NC(=O)Nc3cccc4ccccc34)ccc2O1,inactive
7,O=C(O)C1CCC1,inactive
8,C[C@H](CO)N1C[C@H](C)[C@@H](CN(C)S(=O)(=O)c2ccccc2F)Oc2ncc(C#Cc3ccccc3F)cc2C1=O,active
9,CCCNC(=O)N(C)C[C@@H]1Oc2cc(C#Cc3cccc(F)c3)ccc2S(=O)(=O)N([C@@H](C)CO)C[C@H]1C,inactive
10,O=C1O[C@H](c2ccccc2)[C@H](c2ccccc2)N2[C@H]1[C@@H](C(=O)NC[C@@H](O)c1ccccc1)[C@]1(C(=O)Nc3ccc(C#CC4(O)CCCCCC4)cc31)[C@H]2c1ccccc1OCCO,inactive
11,COc1ccc(NC(=O)Nc2ccc3c(c2)C(=O)N([C@@H](C)CO)C[C@H](C)[C@@H](CN(C)C(=O)c2ccccc2)OCCCC[C@H](C)O3)cc1,inactive
12,C[C@@H]1CCCCO[C@H](CN(C)Cc2ccncc2)[C@@H](C)CN([C@@H](C)CO)C(=O)c2cc(NC(=O)Nc3ccccc3)ccc2O1,inactive
13,Cc1noc(C)c1NC(=O)Nc1ccc2c(c1)C(=O)N([C@H](C)CO)C[C@H](C)[C@H](CN(C)S(=O)(=O)c1cccs1)OCCCC[C@H](C)O2,inactive
14,C[C@@H]1CN([C@@H](C)CO)C(=O)Cc2cc(NC(=O)Nc3ccc(C(F)(F)F)cc3)ccc2O[C@@H]1CN(C)Cc1ccc2c(c1)OCO2,active
15,COc1ccc(S(=O)(=O)N(C)C[C@@H]2Oc3ccc(NC(=O)CCCN(C)C)cc3CC(=O)N([C@@H](C)CO)C[C@@H]2C)cc1,inactive
16,CC(C)C(=O)Nc1ccc([N+](=O)[O-])c(C(F)(F)F)c1,inactive
17,C[C@H](CO)N1C[C@H](C)[C@H](CN(C)S(=O)(=O)c2ccccc2F)Oc2cc(C#Cc3ccccc3)ccc2S1(=O)=O,inactive
18,CO[C@@H]1CN(C)C(=O)c2cc(NS(=O)(=O)CC(F)(F)F)ccc2OC[C@@H](C)N(C(=O)NC(C)C)C[C@@H]1C,inactive
19,CC(C)(C)[S@](=O)N1Cc2cc(C(=O)N[C@@H]3CCN(Cc4ccccc4)C3)nc(-c3cccc(-c4cccnc4)c3)c2[C@@H]1CCO,inactive
20,C[C@H](CO)N1C[C@H](C)[C@@H](CN(C)Cc2ccc(Cl)c(Cl)c2)OCCCC[C@H](C)Oc2ccc(NS(=O)(=O)c3ccc(F)cc3)cc2C1=O,inactive
21,NCc1ccc(-n2cccn2)cc1,inactive
22,O=C(O)CNC(=O)C(=O)O,active
23,CC(=O)N(C)C[C@H]1Oc2ncc(C#CC(C)(C)O)cc2C(=O)N([C@H](C)CO)C[C@H]1C,inactive

row,SMILES,cytotoxicity call
1,CCn1ncc(Br)c1CN,inactive
2,COc1ccc(NC(=O)N(C)C[C@H]2Oc3c(NC(=O)C4CCOCC4)cccc3C(=O)N([C@H](C)CO)C[C@H]2C)cc1,inactive
3,NC[C@@H](CO)Cc1ccsc1,inactive
4,COc1ccccc1NC(=O)N(C)C[C@H]1Oc2ncc(C#CCN(C)C)cc2C(=O)N([C@@H](C)CO)C[C@H]1C,inactive
5,COc1ccc(S(=O)(=O)N(C)C[C@H]2Oc3ccc(NS(C)(=O)=O)cc3C(=O)N([C@@H](C)CO)C[C@H]2C)cc1,inactive
6,C[C@@H]1CCCCO[C@@H](CN(C)S(=O)(=O)c2ccc(F)cc2)[C@H](C)CN([C@H](C)CO)C(=O)c2cc(NS(=O)(=O)c3ccc(Cl)cc3)ccc2O1,inactive
7,C[C@H](CO)N1C[C@H](C)[C@H](CN(C)S(=O)(=O)c2cn(C)cn2)Oc2ccc(NC(=O)CCCCCC(=O)Nc3ccccc3N)cc2C1=O,inactive
8,C[C@@H]1CN([C@@H](C)CO)C(=O)c2cc(NC(=O)C3CCCCC3)ccc2O[C@@H](C)CCCCO[C@@H]1CN(C)C(=O)c1ccncc1,inactive
9,O=C(NCCN1CCCC1)[C@H]1[C@H](CO)[C@H]2Cn3c(cccc3=O)[C@@H]1N2C(=O)c1ccccc1,inactive
10,O=C(C[C@@H]1C[C@H]2c3cc(NC(=O)c4ccc5c(c4)OCO5)ccc3O[C@H]2[C@H](CO)O1)NCc1ccc(Oc2ccccc2)cc1,inactive
11,Cc1ccc(-n2nc(C(C)(C)C)cc2NC(=O)Nc2ccc(OCCN3CCOCC3)c3ccccc23)cc1,active
12,C[C@@H]1CN([C@@H](C)CO)C(=O)Cc2cc(NS(=O)(=O)c3ccc(F)cc3)ccc2O[C@@H]1CN(C)Cc1ccc(-c2ccccc2)cc1,active
13,C[C@@H]1CN([C@H](C)CO)C(=O)c2cc(NC(=O)Nc3ccc(C(F)(F)F)cc3)ccc2O[C@@H]1CN(C)CC1CCCCC1,active
14,C[C@@H]1CN([C@H](C)CO)C(=O)c2cccc(NC(=O)Nc3ccc(C(F)(F)F)cc3)c2O[C@H]1CN(C)C(=O)NC1CCCCC1,inactive
15,C[C@H](CO)N1C[C@H](C)[C@@H](CN(C)C(=O)Nc2ccc3c(c2)OCO3)Oc2ccc(NC(=O)CCN3CCOCC3)cc2C1=O,inactive
16,CO[C@@H]1CN(C)C(=O)c2cc(NS(C)(=O)=O)ccc2OC[C@@H](C)N(C(=O)CN(C)C)C[C@@H]1C,inactive
17,C[C@@H]1CCCCO[C@@H](CN(C)Cc2ccc(C(F)(F)F)cc2)[C@H](C)CN([C@@H](C)CO)C(=O)c2cc(NC(=O)Nc3ccc(F)cc3)ccc2O1,inactive
18,C[C@@H]1CN([C@@H](C)CO)C(=O)Cc2cc(NS(=O)(=O)c3ccccc3)ccc2O[C@H]1CN(C)Cc1ccc(Cl)c(Cl)c1,active
19,Cc1ccc(S(=O)(=O)Nc2ccc3c(c2)CC(=O)N([C@@H](C)CO)C[C@@H](C)[C@@H](CN(C)Cc2ccc(Cl)c(Cl)c2)O3)cc1,active
20,C[C@@H]1CCCCO[C@H](CN(C)C(=O)Nc2ccc(F)cc2)[C@@H](C)CN([C@H](C)CO)C(=O)c2cc(NC(=O)Nc3ccc4c(c3)OCO4)ccc2O1,inactive
21,CO[C@@H](C(=O)N(C)C[C@H]1OCc2ccccc2-c2c(n(C)c3ccccc23)C(=O)N([C@@H](C)CO)C[C@H]1C)c1ccccc1,inactive
